Source: PubChem BioAssay AID1159580 (chemical genetic matrix, 2015)
Hit rate of the full screen: of about 5,500 compounds, about 2,000 (36%) were called active. Another 18% or so got no clear call; they are omitted. This is one part of the list. A number with no mark means an inactive call. Cut-off read from the data, not from the text of the source: active = normalized growth mostly below about 0.91 (no sharp cut-off); inconclusive = no clear call, values can overlap the other calls; inactive = mostly above about 0.92.

Assay: chemical genetic growth profiling, strain panel (AID 1159580);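 note: tested at 20 µM; growth read once vehicle control cultures reached saturation at 30 °C; 1 = growth at the plate median or of vehicle wells; lower values mean less growth of the strain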
Details: S. cerevisiae deletion strains, growth OD
[1] = locus YAL040C, strain CLN3, hits give low values
[2] = locus YCL061C, strain MRC1 (second series), hits give low values
[3] = locus YDR150W, strain NUM1, hits give low values
[4] = locus YDR363W, strain ESC2, hits give low values
[5] = locus YER002W, strain NOP16, hits give low values
[6] = locus YMR263W, strain SAP30, hits give low values
[7] = locus YMR307W, strain GAS1, hits give low values
[8] = locus YNL175C, strain NOP13, hits give low values
[9] = locus YNL197C, strain WHI3, hits give low values
[10] = locus YNL224C, strain SQS1, hits give low values
[11] = locus YOR083W, strain WHI5 (second series), hits give low values

C/C(=C\c1ccc(C(=O)O)cc1)c1ccc2c(c1)C(C)(C)CCC2(C)C
normalized growth [1]: 1.04 | normalized growth [2]: 1.02 | normalized growth [3]: 1.01 | normalized growth [4]: 1.02 | normalized growth [5]: 1 | normalized growth (locus YJR075W, strain HOC1, hits give low values): 1.01 | normalized growth [6]: 1.01 | normalized growth [7]: 1.02 | normalized growth (locus YNL128W, strain TEP1, hits give low values): 0.994 | normalized growth [8]: 0.994 | normalized growth [9]: 0.965 | normalized growth [10]: 1 | normalized growth (locus YNL322C, strain KRE1, hits give low values): 1.03 | normalized growth [11]: 1.01 | normalized growth (locus YPL241C, strain CIN2, hits give low values): 1.01

CC(N)(C(=O)O)c1ccc(C(=O)O)cc1 (stereo not drawn)
normalized growth (locus YAL013W, strain DEP1, hits give low values): 1.01 | normalized growth [1]: 1.12 [resistant] (active) | normalized growth [2]: 1.01 | normalized growth [3]: 0.998 | normalized growth [4]: 1.03 | normalized growth [5]: 0.995 | normalized growth (locus YGR229C, strain SMI1, hits give low values): 1.01 | normalized growth [6]: 0.996 | normalized growth [7]: 1 | normalized growth [8]: 1 | normalized growth [9]: 1.02 | normalized growth [10]: 1 | normalized growth [11]: 1.02
